CYP2C19 act – human CYP2C19 activators, primary screen, biochemical, luminescence; Cytochrome P450 2C19 (Homo sapiens), P33261; recombinant CYP2C19, luciferin-H EGE luminescence; stronger effect = higher value; 0 = fully inhibited enzyme, 1 = untreated enzyme; activation factor at 5 µM; AID 1025, 2008; 96,000 tested, under 10 active;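 active = activation factor of at least 2 at 5 µM in the primary screen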;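 note: 0 = wells with 2.5 mM tranylcypromine and 1 = vehicle-only wells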
CYP2C9 inh – blockers of cytochrome P450 2C9 activity – biochemical, luminescence, ADME assay, primary screen; 20% of 96,000 active; AID 777, 2007; P11712; inhibition, % at 5 µM; CYP2C9 Supersomes, luciferin-H conversion;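 active = blocking of liver enzyme CYP2C9 beyond about 50% at 5 µM, limit read from the data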
CYP2C19 inh – blockers of cytochrome P450 2C19 activity – biochemical, luminescence, ADME assay, primary screen. P33261. CYP2C19 Supersomes, luciferin-H EGE luminescence, 30 min. inhibition, % at 5 µM. 21% of 96,000 active. AID 778, 2007;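 active = CYP2C19 inhibition above a set limit at 5 µM in the primary screen, cut at about 50% in these data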;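 note: plate controls were negative control wells for no effect and 2.5 mM tranylcypromine positive control for full effect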
CYP2C9 act – human CYP2C9 activators, primary screen, biochemical, luminescence. Cytochrome P450 2C9 (Homo sapiens), P11712. recombinant CYP2C9, luciferin-H conversion; stronger effect = higher value; factor 1 = untreated enzyme, 0 = blocked. activation factor at 5 µM. 1.4% of 96,000 active;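 active = activation factor of 2 or more for CYP2C9 at a 5 µM dose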;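 note: 0 = sulfaphenazole-blocked wells and 1 = vehicle-only wells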
Cav32 inh – Cav3.2 calcium influx blockers – cell-based, Fluo-4 calcium fluorescence, FDSS, MLSMR library, primary screen | B-score at 10 µM | Voltage-dependent T-type calcium channel subunit alpha-1H (Homo sapiens), O95180 | 4% of 100,000 active | AID 449739, 2010 | Cav3.2-expressing cells; stronger effect = lower value;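 active = single-dose well whose peak fluorescence ratio is a statistical outlier from its plate by either plate-standardised score or position-corrected B-score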
The depositor's hits bear a star; . = no result given. Most compounds without a hit are left out; they make up all but 27% or so of the library.

SMILES | CYP2C19 act | CYP2C9 inh | CYP2C19 inh | CYP2C9 act | Cav32 inh
Cc1nnc(SCC(=O)NCc2ccc3c(c2)OCO3)s1 | 0.6 | 16 | 36 | 0.8 | 0.44
CCOC(=O)CCCNS(=O)(=O)c1c(C)ccc2nsnc12 | . | . | . | . | 0.86
O=C(Nc1cccnc1)c1cccs1 | 1 | -8 | 4 | 1.1 | 1.5
CN1c2ccsc2C(O)=C(C(=S)Nc2ccc(F)c(Cl)c2)S1(=O)=O | 1 | 84* | 0 | 0.2 | -4
O=S(=O)(NCc1ccncc1)c1ccccc1 | 0.1 | 33 | 91* | 0.7 | -0.053
O=C(NCCCN1CCCC1=O)c1ccccc1NS(=O)(=O)c1ccc(Br)cc1 | 0.7 | 80* | 35 | 0.2 | 0.98
CCOc1cc(/C=N/NC(=O)CNc2ccc(C)cc2)ccc1OC(=O)c1ccccc1 | 0.9 | 21 | 7 | 0.8 | -1.3
CCOC(=O)N1CCN(C(=O)c2ccc(NC(=O)c3ccc(C)cc3)cc2)CC1 | 0.5 | 70* | 48 | 0.3 | -0.54
COc1cccc(NC(=O)c2nnn(CCc3ccccc3)c2N)c1 | 0.3 | 92* | 73* | 0.1 | -2.6*
COC(=O)c1ccc(NC(=O)N2CCC(O)(c3cccnc3)CC2)cc1 | 1 | -8 | -2 | 1.1 | .
CCNS(=O)(=O)c1ccc(NC(=O)Cc2ccc(F)cc2)cc1 | 0.9 | 48 | 10 | 0.5 | -1.6
C=C(C)COc1ccc(-c2nc(N)ncc2Oc2ccccc2OC)c(O)c1 | 0.8 | 30 | 24 | 0.7 | 0.29
Cn1c(SC/C=C/c2ccccc2)nnc1-c1ccco1 | . | . | . | . | 0.62
COc1cccc(Oc2cncnc2-c2ccc(OC)cc2O)c1 | 0 | 99* | 98* | 0 | -3.9*
Nc1cnn(C2CCCO2)c(=O)n1 (stereo not given) | . | . | . | . | 1.4
Cc1n(CC(O)COC2CCCCC2)c2ccccc2[n+]1C (stereo not given) | . | . | . | . | 0.68
CCOC(=O)COn1c(=O)c(=O)n(O)c2ccccc21 | 0 | 90* | 99* | 0.1 | -0.21
O=C1/C(=C/c2cccnc2)Oc2cc(OS(=O)(=O)c3ccc(F)cc3)ccc21 | 0.6 | 84* | 45 | 0.2 | 0.015
c1ccc(-c2noc(-c3cccc4ccccc34)n2)nc1 | 0.4 | 1 | 64* | 1 | -1.8
N/C(=N\OS(=O)(=O)c1ccc(Br)cc1)c1ccncc1 | 0.6 | 58* | 38 | 0.4 | 0.68
Cc1ccccc1OCC(O)Cn1c(=N)n(CCN2CCOCC2)c2ccccc21 (stereo not given) | 1 | 57* | 1 | 0.4 | -2.6
COCCNC(=O)C(c1ccc(C)o1)N(C(=O)c1snc(C(N)=O)c1N)c1cccc(C)c1 (stereo not given) | 0.9 | 15 | 6 | 0.8 | -1.7
c1ccc(-n2nnnc2SCc2cn3ccccc3n2)cc1 | 0.6 | 5 | 40 | 1 | 1.7
COc1ccc(C2(O)CCN(C(=O)c3ccc4c(c3)OCO4)CC2)cc1 | 0.7 | 37 | 30 | 0.6 | -0.047
O=C(CN(Cc1ccco1)C(=O)CNS(=O)(=O)c1ccc(F)cc1)NCCc1ccccc1 | 0.3 | 61* | 65* | 0.4 | -1.2
SMILES | CYP2C19 act | CYP2C9 inh | CYP2C19 inh | CYP2C9 act | Cav32 inh
Cc1ccc(NC(=O)CSc2nnc(-c3cnccn3)n2Cc2ccco2)cc1 | 0.7 | 48 | 27 | 0.5 | 0.011
CCOc1cc(C(=S)N2CCCCC2)ccc1OCC(=O)NCc1ccccc1 | 0.4 | 83* | 58* | 0.2 | -0.23
CCCCCn1c(SCC#N)nc2cc(C(=O)NCC3CCCO3)ccc2c1=O (stereo not given) | 0.6 | 39 | 37 | 0.6 | -0.89
COc1cccc(-c2nn3c(-c4cccc(C)c4)nnc3s2)c1 | 0.1 | 76* | 89* | 0.2 | -1.9
C=CCNS(=O)(=O)c1nc(C)c(Cl)c(C)c1C#N | 0.8 | -11 | 17 | 1.1 | -0.0013
C=CCSc1nnc(-c2ccccc2N=Cc2c(C)[nH]n(-c3ccccc3)c2=O)c(=O)[nH]1 | 0.5 | 99* | 48 | 0 | -0.79
CCCCN1C(=O)C(NC(=O)CC(C)C)(C(F)(F)F)C2=C1CC(C)(C)CC2=O (stereo not given) | 1 | -3 | 1 | 1 | 0.56
Cc1cc(NC(=O)c2cc(S(=O)(=O)N3CCCCC3)ccc2C)n(-c2ccccn2)n1 | 0.7 | 64* | 32 | 0.4 | -0.095
CCOC(=O)c1oc2nc(C(C)C)c3c(c2c1N)CCC3 | 0.6 | 16 | 38 | 0.8 | 0.056
O=C(c1ccccc1NS(=O)(=O)c1cccs1)N1CCOCC1 | . | . | . | . | -0.11
C=C1CCN([C@@H](Cc2ccccc2)C(=O)NCCCc2ccccc2)S(=O)(=O)c2ccccc21 | . | . | . | . | -4.5*
Cc1ccc(-c2ccc(C3C(C#N)=C(N)Oc4n[nH]c(C)c43)o2)cc1 (stereo not given) | 0.9 | 38 | 14 | 0.6 | 0.47
Oc1c(C(c2cccc(F)c2)N2CCN(Cc3ccccc3)CC2)sc2ncnn12 (stereo not given) | . | . | . | . | 0.16
C=C(c1ccc(OCCO)cc1)c1ccc(OCCO)cc1 | 0.7 | 33 | 28 | 0.7 | -0.2
Cc1cc(C)c(S(C)(=O)=O)c(S(=O)(=O)c2ccc(Cl)cc2)n1 | 0.7 | 37 | 29 | 0.6 | 0.66
O=C(Cn1nnc(-c2cccs2)n1)OC1CCCCC1 | 0.7 | 37 | 28 | 0.6 | -1.7
O=C(Cc1ccccc1[N+](=O)[O-])NCc1ccc(Cl)cc1 | . | . | . | . | 0.23
CCOc1cccc(=O)c2c(C)oc(C)c12 | 0.8 | 95* | 22 | 0 | -1
CC(Sc1ccc(Cl)cc1)C(=O)Nc1ccc(S(=O)(=O)N2CCOCC2)cc1 (stereo not given) | 0.5 | 62* | 50 | 0.4 | -5.1*
CC(=O)Nc1ccc(S(=O)(=O)N(C)CC(=O)Nc2ccccc2N2CCOCC2)cc1 | 0.9 | -34 | 13 | 1.3 | 0.44
CC(C)Sc1nc(N2CCOCC2)c2c(c1C#N)CC(C)(C)SC2 | 0.3 | 95* | 70* | 0.1 | -3.4
CCCC(=O)NC(=S)Nc1cccc(Cl)c1N1CCCCC1 | 0.3 | 93* | 69* | 0.1 | -5*
